# PubChem BioAssay (Tox21)
# Where “and” joins values, the source holds several entries; their conditions need not be identical. Identical values can stand only once. Records with an inconclusive call do not appear. A call without a number means that no potency is given here. Calls of active or inactive are those of the source. The call rests on the fitted dose curve; in most records, active means well fitted curve in the direction sought with a large enough effect in the repeat runs; inconclusive means weak or mixed curves; inactive means no such curve, though single readings can be large; an effect the other way counts as inactive or inconclusive.
# Target: Cytochrome P450 2C9 (Homo sapiens) (UniProt P11712)
# Assay: Cytochrome P450 Family 2 Subfamily C Member 9 (CYP2C9) small molecule antagonists: luciferase reporter qHTS assay (AID 1671198)
# Settings: P450-Glo CYP2C9 enzyme assay, luciferin luminescence; series mostly up to 115 µM
# Method in brief: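 CYP2C9 activity was measured with a P450-Glo proluciferin substrate. Enzyme–substrate mix was held with compound for 10 min at room temperature, then NADPH regeneration solution was added for 1 h at 37C. Luciferin product was read as luminescence.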
# Further: nearly all actives have a fitted effect of over 50% in size.
# Potency means the concentration at half of the fitted maximal effect.
# Cytochrome P450 2C9 (Homo sapiens), sequence (P11712 whole entry, looked up): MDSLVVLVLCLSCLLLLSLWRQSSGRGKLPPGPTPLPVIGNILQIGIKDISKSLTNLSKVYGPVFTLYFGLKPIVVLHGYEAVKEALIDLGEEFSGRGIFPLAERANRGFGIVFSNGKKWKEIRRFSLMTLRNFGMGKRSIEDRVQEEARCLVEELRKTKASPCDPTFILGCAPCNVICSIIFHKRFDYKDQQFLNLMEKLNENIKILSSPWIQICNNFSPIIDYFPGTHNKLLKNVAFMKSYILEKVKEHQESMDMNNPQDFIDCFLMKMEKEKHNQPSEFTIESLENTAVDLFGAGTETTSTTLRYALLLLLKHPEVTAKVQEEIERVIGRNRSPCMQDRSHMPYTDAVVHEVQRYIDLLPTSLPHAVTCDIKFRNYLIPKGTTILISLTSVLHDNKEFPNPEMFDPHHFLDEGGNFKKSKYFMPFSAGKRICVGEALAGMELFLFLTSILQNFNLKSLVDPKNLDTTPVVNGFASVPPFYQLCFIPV
row,Structure (SMILES),Potency
1,O=CNc1ccccc1,inactive
2,CCOC(=S)SSC(=S)OCC,17.8 µM (active)
3,CC(=O)Nc1ccc(/C=N/NC(N)=S)cc1,inactive
4,Cn1sccc1=O,31.7 µM (active) and 35.6 µM (active)
5,ClC(Cl)(Cl)c1ccc(C(Cl)(Cl)Cl)cc1,39.5 µM (active)
6,N=C(N=C(N)N)N1CCOCC1,inactive
7,CC1=CC(=O)/C(=C(/C)O)C(=O)O1,63.3 µM (active)
8,CCN(CC)CCOC(=O)C1(c2ccccc2)CCCC1,inactive
9,CC(=O)/C=C/C1C(C)=CCCC1(C)C (configuration not stated),inactive
10,O=c1[nH]cnc2ccccc12,inactive
11,CCc1nn(C2CCCCC2)c2cc(C3(C#N)CCC(C(=O)O)CC3)ccc12 (configuration not stated),20 µM (active)
12,CC(C)CCCCCCOC(=O)c1ccc(C(=O)OCCCCCCC(C)C)c(C(=O)OCCCCCCC(C)C)c1,71 µM (active)

# Target: Cytochrome P450 1A2 (Homo sapiens) (UniProt P05177)
# Assay: Cytochrome P450 Family 1 Subfamily A Member 2 (CYP1A2) small molecule antagonists: luciferase reporter qHTS assay (AID 1671199)
# Settings: P450-Glo CYP1A2 enzyme, luciferin luminescence, 1 h; series mostly up to 115 µM
# Method in brief: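 Inhibition of CYP1A2 conversion of proluciferin to luciferin, detected by luminescence. Reaction run 1 h at room temperature with NADPH regeneration after brief compound preincubation.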
# Cytochrome P450 1A2 (Homo sapiens), sequence (P05177 whole entry, looked up): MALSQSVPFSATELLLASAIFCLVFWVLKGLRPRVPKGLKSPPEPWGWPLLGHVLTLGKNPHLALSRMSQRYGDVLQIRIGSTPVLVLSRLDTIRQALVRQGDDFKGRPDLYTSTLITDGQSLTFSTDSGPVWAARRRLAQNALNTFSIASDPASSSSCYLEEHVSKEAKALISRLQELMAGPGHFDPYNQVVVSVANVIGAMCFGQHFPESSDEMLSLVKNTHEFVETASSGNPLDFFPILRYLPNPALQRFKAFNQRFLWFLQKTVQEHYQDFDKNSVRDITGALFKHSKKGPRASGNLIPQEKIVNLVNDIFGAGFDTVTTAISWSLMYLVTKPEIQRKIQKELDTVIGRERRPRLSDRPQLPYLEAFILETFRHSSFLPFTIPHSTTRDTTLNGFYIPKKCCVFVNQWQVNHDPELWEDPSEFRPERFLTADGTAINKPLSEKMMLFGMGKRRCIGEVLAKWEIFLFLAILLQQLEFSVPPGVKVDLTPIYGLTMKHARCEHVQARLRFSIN
row,Structure (SMILES),Potency
1,CC(=O)SCc1ccco1,inactive
2,CC(=O)Nc1ccc(/C=N/NC(N)=S)cc1,inactive
3,Cn1sccc1=O,35.6 µM (active) and 31.7 µM (active)
4,CCCCOc1ccc(CC(=O)NO)cc1,15.5 µM (active)
5,CC(=O)/C(C)=C/C1C(C)=CCCC1(C)C (configuration not stated),79.6 µM (active)
6,ClC(Cl)(Cl)c1ccc(C(Cl)(Cl)Cl)cc1,4.98 µM (active)
7,CC(=O)/C=C/C1C(C)=CCCC1(C)C (configuration not stated),inactive
8,c1ccc(-c2nc[nH]c2-c2ccccc2)cc1,8.12 µM (active)
9,CCC(C)N(C)C(=O)c1cc2ccccc2c(-c2ccccc2Cl)n1 (configuration not stated),inactive
10,CC(=O)OC/C=C/c1ccccc1,31.7 µM (active)
11,C[C@H](CCC(=O)O)[C@H]1CC[C@H]2[C@@H]3[C@H](O)C[C@@H]4C[C@H](O)CC[C@]4(C)[C@H]3CC[C@]12C,31.8 µM (active)
12,CN(C(=O)CCCOc1ccc2[nH]c(=O)ccc2c1)C1CCCCC1,inactive
13,CCc1nn(C2CCCCC2)c2cc(C3(C#N)CCC(C(=O)O)CC3)ccc12 (configuration not stated),inactive
14,CC(C)CCCCCCOC(=O)c1ccc(C(=O)OCCCCCCC(C)C)c(C(=O)OCCCCCCC(C)C)c1,inactive
15,CC1CCc2cc(F)cc3c(=O)c(C(=O)O)cn1c23 (configuration not stated),inactive

# Target: Voltage-gated inwardly rectifying potassium channel KCNH2 (Homo sapiens) (UniProt Q12809)
# Assay: Human Ether-a-go-go-Related Gene (hERG) channel small molecule antagonists: fluorescence cell-based qHTS assay (AID 1671200);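 on activity change, negative = inhibition: hERG-expressing U2OS cells given a thallium stimulus after FluxOR II dye loading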
# Settings: hERG-U2OS cells, FluxOR thallium flux fluorescence; series mostly up to 76.8 µM
# Method in brief: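 Quantitative HTS in hERG-U2OS cells: thallium entry through the channel reports activity, read as continuous 480/540 nm fluorescence over 2 min after stimulus addition.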
# Voltage-gated inwardly rectifying potassium channel KCNH2 (Homo sapiens), sequence (Q12809 whole entry, looked up): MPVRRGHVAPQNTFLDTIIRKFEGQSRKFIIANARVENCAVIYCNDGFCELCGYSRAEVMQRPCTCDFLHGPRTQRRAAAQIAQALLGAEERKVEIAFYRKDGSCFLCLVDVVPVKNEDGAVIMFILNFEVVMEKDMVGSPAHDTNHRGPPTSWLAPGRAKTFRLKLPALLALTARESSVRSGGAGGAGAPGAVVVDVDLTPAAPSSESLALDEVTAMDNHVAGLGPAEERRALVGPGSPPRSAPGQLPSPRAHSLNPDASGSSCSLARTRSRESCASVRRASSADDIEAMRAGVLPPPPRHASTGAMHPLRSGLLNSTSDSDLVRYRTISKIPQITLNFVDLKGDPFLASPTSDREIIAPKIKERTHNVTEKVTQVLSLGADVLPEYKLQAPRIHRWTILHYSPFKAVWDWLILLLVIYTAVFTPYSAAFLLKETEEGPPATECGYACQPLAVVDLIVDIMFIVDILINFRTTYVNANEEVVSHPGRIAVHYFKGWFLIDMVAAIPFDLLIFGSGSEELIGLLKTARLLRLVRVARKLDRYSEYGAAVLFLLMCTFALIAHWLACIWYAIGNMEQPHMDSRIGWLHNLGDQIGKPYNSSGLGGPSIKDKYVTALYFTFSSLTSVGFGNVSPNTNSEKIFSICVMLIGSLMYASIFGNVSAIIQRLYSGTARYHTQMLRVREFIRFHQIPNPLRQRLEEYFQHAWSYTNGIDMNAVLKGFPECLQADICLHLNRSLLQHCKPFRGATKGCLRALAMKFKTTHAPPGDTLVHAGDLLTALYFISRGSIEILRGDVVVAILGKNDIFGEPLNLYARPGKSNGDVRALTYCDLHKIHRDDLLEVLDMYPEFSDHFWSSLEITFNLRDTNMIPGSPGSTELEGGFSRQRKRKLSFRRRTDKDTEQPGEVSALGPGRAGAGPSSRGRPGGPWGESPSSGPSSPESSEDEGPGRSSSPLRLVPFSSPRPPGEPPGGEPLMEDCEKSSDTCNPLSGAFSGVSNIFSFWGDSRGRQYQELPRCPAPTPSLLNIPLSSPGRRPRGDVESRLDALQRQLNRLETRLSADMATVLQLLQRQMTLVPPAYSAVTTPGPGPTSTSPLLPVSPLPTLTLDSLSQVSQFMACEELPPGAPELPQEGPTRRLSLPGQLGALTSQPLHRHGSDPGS
Structure (SMILES),Potency,"activity change, negative = inhibition"
O=CNc1ccccc1,inactive,
CC(=O)SCc1ccco1,inactive,
CCOC(=S)SSC(=S)OCC,inactive,
CC(=O)Nc1ccc(/C=N/NC(N)=S)cc1,inactive,
O=S1(=O)N=C(O)c2ccccc21,inactive,
CCC(=O)OC(C)(C)C1CC=C(C)CC1 (configuration not stated),inactive,
Cn1sccc1=O,inactive,
CCCCOc1ccc(CC(=O)NO)cc1,inactive,
CC(=O)/C(C)=C/C1C(C)=CCCC1(C)C (configuration not stated),inactive,
CN(C)C/C=C(/c1ccc(Br)cc1)c1cccnc1,13.4 µM (active),
ClC(Cl)(Cl)c1ccc(C(Cl)(Cl)Cl)cc1,6.85 µM (active),
CCOC(=O)CC(=O)c1cc(F)c(Cl)nc1Cl,inactive,
N=C(N=C(N)N)N1CCOCC1,inactive,
CCN(CCO)CCCC(C)Nc1ccnc2cc(Cl)ccc12 (configuration not stated),,9.57% [at 6.97 µM] (inactive)
NC[C@H]1O[C@H](O[C@H]2[C@H](O)[C@@H](O[C@H]3O[C@H](CO)[C@@H](O)[C@H](N)[C@H]3O)[C@H](N)C[C@@H]2N)[C@H](O)[C@@H](O)[C@@H]1O,,0.203% [at 6.97 µM] (inactive)
Cc1cc(C)c(S(=O)(=O)O)cc1N=Nc1cc(S(=O)(=O)O)c2ccccc2c1O,inactive,
CC1=CC(=O)/C(=C(/C)O)C(=O)O1,inactive,
CCN(CC)CCOC(=O)C1(c2ccccc2)CCCC1,inactive,
CC(Cc1cccc(C(F)(F)F)c1)NCCOC(=O)c1ccccc1 (configuration not stated),8.49 µM (active),
CC(=O)/C=C/C1C(C)=CCCC1(C)C (configuration not stated),inactive,
c1ccc(-c2nc[nH]c2-c2ccccc2)cc1,inactive,
Cc1cccc(C(C)(C)C)c1O,inactive,
CCC(C)N(C)C(=O)c1cc2ccccc2c(-c2ccccc2Cl)n1 (configuration not stated),inactive,
O=c1[nH]cnc2ccccc12,inactive,
Cc1ccccn1,inactive,
CCOc1nc2cccc(C(=O)O)c2n1Cc1ccc(-c2ccccc2-c2nn[nH]n2)cc1,inactive,
CC(=O)OC/C=C/c1ccccc1,inactive,
C[C@H](CCC(=O)O)[C@H]1CC[C@H]2[C@@H]3[C@H](O)C[C@@H]4C[C@H](O)CC[C@]4(C)[C@H]3CC[C@]12C,inactive,
CN(C(=O)CCCOc1ccc2[nH]c(=O)ccc2c1)C1CCCCC1,inactive,
CN(C)CCCOc1nn(Cc2ccccc2)c2ccccc12,4.25 µM (active),
